# Calls of active or inactive are those of the source.
# Assay: E. coli DRC41 culture turbidity changes, primary screen, E. coli filamentation inducer project, strain DRC41, OD650, 48 h (AID 1152);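 note: E. coli MC1000 strain DRC41 lacking acrAB efflux pump and sulA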
# Settings: E. coli DRC41 (acrAB sulA), higher = more signal, called active from +8 up or from −8 down
row,Structure (SMILES),z-score
1,COc1ccc([Si](C)(C)[C@H]2[C@H](CCO)O[C@@]3(C(=O)N(Cc4cccc(N5CCCCC5=O)c4)c4ccccc43)[C@@H]2C)cc1,-0.205 (inactive)
2,O=C1O[C@@H](c2ccccc2)[C@@H](c2ccccc2)N2[C@@H](c3ccc(O)cc3)[C@]3(C(=O)Nc4ccc(C#CCCO)cc43)[C@@H](C(=O)NC[C@H](O)c3ccccc3)[C@H]12,0.646 (inactive)
3,CC(C)CN1C(=O)[C@@]2(Cc3ccccc31)c1ccccc1C(=O)N(Cc1ccccc1C(F)(F)F)[C@H]2c1ccc(CO)cc1,1.14 (inactive)
4,CC(C)C(O)C1C=CC2C(=O)N(C)C(=O)C2N1N(c1ccccc1)c1ccccc1 (stereo not given),-0.573 (inactive)
5,C=CCC(OC(C)=O)[C@@H]1[C@@H](N(Cc2ccc(-c3ccccc3)cc2)C(=O)c2cccc3ccccc23)c2cc(OCCCO)ccc2N1C(=O)Cc1ccc2ccccc2c1 (stereo not given in full),-0.316 (inactive)
6,Cc1ccc(S[C@]2(C(=O)NC3CC3)CC(=O)N(Cc3ccccc3Cl)[C@@H]2c2ccc(CO)cc2I)cc1,0.386 (inactive)
7,O=C1NCC(=O)N2[C@@H]1C[C@@H](C(=O)O)[C@H]2c1ccc(O)cc1,0.533 (inactive)
8,CC(C)CNC(=O)[C@@]1(c2ccc([N+](=O)[O-])cc2)CC(=O)N(C2CCCCC2)[C@@H]1c1ccc(CO)cc1I,-0.826 (inactive)
9,COc1ccc(NN2C(C(O)c3ccccn3)C=CC3C(=O)N(C4CCCCC4)C(=O)C32)cc1 (stereo not given),0.29 (inactive)
10,[N-]=[N+]=NCc1ccccc1C[C@@]1(C(N)=O)N=C(c2ccc(OCCCO)cc2)O[C@@H]1c1ccccc1CN=[N+]=[N-],0.315 (inactive)
11,CN1C(=O)C2C=CC(C(O)c3c(F)cccc3Cl)N(Nc3ccccc3)C2C1=O (stereo not given),-1.32 (inactive)
12,COC(=O)c1c(CC[C@@H](CO)NC(=O)N[C@H](Cn2cc(-c3ccccc3C)nn2)C(C)C)oc(C(C)=O)c1C(=O)OC,0.206 (inactive)
13,C=CCOC(=O)[C@@H]1[C@H]2C(=O)O[C@H](c3ccccc3)[C@H](c3ccccc3)N2[C@H](c2ccc(OCCOC(=O)[C@H]3C[C@H]4C(=O)N[C@@H](CCCCN(C)C)C(=O)N4[C@H]3c3cccc(OCCO)c3)cc2)[C@@]12C(=O)Nc1ccc(I)cc12,-0.142 (inactive)
14,COc1ccc([Si](C)(C)[C@@H]2[C@@H](CCO)O[C@]3(C(=O)N(Cc4cccc(N5C(=O)c6ccccc6Oc6ccccc65)c4)c4ccccc43)[C@H]2C)cc1,0.705 (inactive)
15,C=CC[C@]1(C(=O)N(C)C)N=C(c2ccc(OCCCO)cc2)O[C@H]1c1ccccc1N=[N+]=[N-],0.355 (inactive)
16,COCCOC(=O)N1C(=O)[C@@]2(c3cc(C#CCC(C(=O)OC)C(=O)OC)ccc31)[C@H](c1ccc(OCCO)cc1)N1[C@H](c3ccccc3)[C@H](c3ccccc3)OC(=O)[C@H]1[C@@H]2C(=O)N1CCN(c2ncccn2)CC1,1.89 (inactive)
17,COCCOC(=O)N1C(=O)[C@@]2(c3cc(C#CC4(O)CCCCCC4)ccc31)[C@H](c1ccccc1OCCO)N1[C@H](c3ccccc3)[C@H](c3ccccc3)OC(=O)[C@H]1[C@@H]2C(N)=O,-0.552 (inactive)
18,C=CCNC(=O)[C@H]1[C@@H]2C(=O)O[C@@H](c3ccccc3)[C@@H](c3ccccc3)N2[C@@H](c2ccccc2OCCO)[C@]12C(=O)N(C(=O)OCCOC)c1ccc(C#CC3=CCCCC3)cc12,0.687 (inactive)
19,C=CCN1C(=O)[C@@]2(O[C@@H](CCn3cc([C@H](O)c4ccccc4)nn3)[C@H]([Si](C)(C)c3ccc(OC)cc3)[C@H]2C)c2ccccc21,0.508 (inactive)

# Assay: small-molecule binders of probe aLefty1, primary screen, biochemical, small-molecule microarray, 635/667 nm fluorescence (AID 1153);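 note: score merges spot fluorescence with signal-to-noise ratio from the scanned slide images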
# Settings: higher = more signal
row,Structure (SMILES),composite z-score
1,COCCOC(=O)N1C(=O)[C@@]2(c3cc(C#Cc4ccc(OC)cc4)ccc31)[C@H](C(=O)N1CCCCCCC1)[C@H]1C(=O)O[C@H](c3ccccc3)[C@H](c3ccccc3)N1[C@@H]2c1ccc(O)cc1,1.58
2,COc1cc2c(cc1OC)CN(C(=O)[C@H]1[C@@H]3C(=O)O[C@@H](c4ccccc4)[C@@H](c4ccccc4)N3[C@@H](c3ccc(OCCO)cc3)[C@]13C(=O)Nc1ccc(C#CC4(O)CCCCCC4)cc13)CC2,1.51
3,CCCC[C@@H]1C[C@H]1[C@@H](NC(=O)c1cccnc1)c1ccc(-c2ccccc2)cc1,-0.105
4,CON(C)C(=O)C=C1C[C@@H](c2cccc(Cl)c2)O[C@@H](c2cccc(Cl)c2)O1,-0.0035
5,COCCCNC(=O)[C@]1(CCC(=O)OC(C)(C)C)N=C(c2ccc(OCCCO)cc2)O[C@@H]1c1ccccc1,-0.166
6,C=CCOC(=O)[C@H]1[C@@H]2C(=O)O[C@@H](c3ccccc3)[C@@H](c3ccccc3)N2[C@@H](c2ccc(OCCOC(=O)[C@H]3C[C@H]4C(=O)N[C@@H](Cc5ccccc5)C(=O)N4[C@H]3c3ccc(O)cc3)cc2)[C@]12C(=O)Nc1ccc(I)cc12,-0.0162
7,CC(C)(C)N1CC=CC23O[C@@H]4C=CCOC(=O)[C@@H]4[C@H]2C(=O)N(CCCO)[C@@H]3C1=O (stereo not given in full),-0.429
8,NCCCCCCNC(=O)[C@@H]1C[C@@H]2C(=O)N3CCC[C@H]3C(=O)N2[C@@H]1c1ccc(O)cc1,-0.508
9,CCCCC(CC)C(O)C1C=CC2C(=O)N(c3ccccc3)C(=O)C2N1Nc1ccc([N+](=O)[O-])cc1 (stereo not given),0.602
10,C=C(COC)/C(=C/C[C@@H](OC(=O)c1ccncc1)c1ccc(CO)o1)c1cnc2ccccc2c1,0.471
11,COCCCNC(=O)[C@@H]1c2ccccc2C(=O)N(Cc2ccccc2C(F)(F)F)[C@H]1c1ccc(CO)cc1,-0.198
12,CCCN1C(=O)[C@]2(Cc3ccccc3)N=C(c3ccc(OCCCO)cc3)O[C@@H]2c2ccccc21,0.268
13,CO[C@H]1O[C@H](CO)[C@@H](OC(=O)Nc2ccccc2-c2ccccc2)[C@H](OC(=O)Nc2ccc3c(c2)OCO3)[C@@H]1OC(=O)Nc1ccc2c(c1)OCO2,0.658
14,COCCOC(=O)N1C(=O)[C@@]2(c3cc(C#CC4(O)CCCCCC4)ccc31)[C@H](C(N)=O)[C@H]1C(=O)O[C@H](c3ccccc3)[C@H](c3ccccc3)N1[C@@H]2c1ccc(O)cc1,-0.0186
15,CC(CO)N1C(=O)[C@@H]2C3C(=O)OCCC/C=C\[C@H]3OC23C=CCN(Cn2nnc4ccccc42)C(=O)[C@@H]13 (stereo not given in full),-0.0035
16,C[C@]1(C(=O)NC2CC2)c2ccccc2C(=O)N(Cc2ccc(OC(F)(F)F)cc2)[C@H]1c1ccc(CO)cc1,-0.0186
17,COc1ccc([Si](C)(C)[C@H]2[C@H](CCn3cc([C@H](O)c4ccccc4)nn3)O[C@@]3(C(=O)N(Cc4cccc(N5C(=O)c6cccc7cccc5c67)c4)c4ccccc43)[C@@H]2C)cc1,-0.0141
18,COc1ccc([Si](C)(C)[C@H]2[C@H](CCO)O[C@@]3(C(=O)N(Cc4cccc(N5CCCCC5=O)c4)c4ccccc43)[C@@H]2C)cc1,0.102

row,Structure (SMILES),composite z-score
1,O=C1O[C@@H](c2ccccc2)[C@@H](c2ccccc2)N2[C@@H](c3ccc(O)cc3)[C@]3(C(=O)Nc4ccc(C#CCCO)cc43)[C@@H](C(=O)NC[C@H](O)c3ccccc3)[C@H]12,0.279
2,CC(C)CN1C(=O)[C@@]2(Cc3ccccc31)c1ccccc1C(=O)N(Cc1ccccc1C(F)(F)F)[C@H]2c1ccc(CO)cc1,-0.345
3,CC(C)C(O)C1C=CC2C(=O)N(C)C(=O)C2N1N(c1ccccc1)c1ccccc1 (stereo not given),0.213
4,C=CCC(OC(C)=O)[C@@H]1[C@@H](N(Cc2ccc(-c3ccccc3)cc2)C(=O)c2cccc3ccccc23)c2cc(OCCCO)ccc2N1C(=O)Cc1ccc2ccccc2c1 (stereo not given in full),-0.191
5,Cc1ccc(S[C@]2(C(=O)NC3CC3)CC(=O)N(Cc3ccccc3Cl)[C@@H]2c2ccc(CO)cc2I)cc1,0.191
6,O=C1NCC(=O)N2[C@@H]1C[C@@H](C(=O)O)[C@H]2c1ccc(O)cc1,0.138
7,CC(C)CNC(=O)[C@@]1(c2ccc([N+](=O)[O-])cc2)CC(=O)N(C2CCCCC2)[C@@H]1c1ccc(CO)cc1I,0.213
8,COc1ccc(NN2C(C(O)c3ccccn3)C=CC3C(=O)N(C4CCCCC4)C(=O)C32)cc1 (stereo not given),0.267
9,[N-]=[N+]=NCc1ccccc1C[C@@]1(C(N)=O)N=C(c2ccc(OCCCO)cc2)O[C@@H]1c1ccccc1CN=[N+]=[N-],0.315
10,CN1C(=O)C2C=CC(C(O)c3c(F)cccc3Cl)N(Nc3ccccc3)C2C1=O (stereo not given),0.277
11,COC(=O)c1c(CC[C@@H](CO)NC(=O)N[C@H](Cn2cc(-c3ccccc3C)nn2)C(C)C)oc(C(C)=O)c1C(=O)OC,-0.112
12,C=CCOC(=O)[C@@H]1[C@H]2C(=O)O[C@H](c3ccccc3)[C@H](c3ccccc3)N2[C@H](c2ccc(OCCOC(=O)[C@H]3C[C@H]4C(=O)N[C@@H](CCCCN(C)C)C(=O)N4[C@H]3c3cccc(OCCO)c3)cc2)[C@@]12C(=O)Nc1ccc(I)cc12,0.0665
13,COc1ccc([Si](C)(C)[C@@H]2[C@@H](CCO)O[C@]3(C(=O)N(Cc4cccc(N5C(=O)c6ccccc6Oc6ccccc65)c4)c4ccccc43)[C@H]2C)cc1,0.0355
14,C=CC[C@]1(C(=O)N(C)C)N=C(c2ccc(OCCCO)cc2)O[C@H]1c1ccccc1N=[N+]=[N-],0.313
15,COCCOC(=O)N1C(=O)[C@@]2(c3cc(C#CCC(C(=O)OC)C(=O)OC)ccc31)[C@H](c1ccc(OCCO)cc1)N1[C@H](c3ccccc3)[C@H](c3ccccc3)OC(=O)[C@H]1[C@@H]2C(=O)N1CCN(c2ncccn2)CC1,0.297
16,COCCOC(=O)N1C(=O)[C@@]2(c3cc(C#CC4(O)CCCCCC4)ccc31)[C@H](c1ccccc1OCCO)N1[C@H](c3ccccc3)[C@H](c3ccccc3)OC(=O)[C@H]1[C@@H]2C(N)=O,-0.0046
17,C=CCNC(=O)[C@H]1[C@@H]2C(=O)O[C@@H](c3ccccc3)[C@@H](c3ccccc3)N2[C@@H](c2ccccc2OCCO)[C@]12C(=O)N(C(=O)OCCOC)c1ccc(C#CC3=CCCCC3)cc12,0.944
18,C=CCN1C(=O)[C@@]2(O[C@@H](CCn3cc([C@H](O)c4ccccc4)nn3)[C@H]([Si](C)(C)c3ccc(OC)cc3)[C@H]2C)c2ccccc21,0.276

# From PubChem BioAssay
